What all share (assay): PBM; 200 nM protein, PBS
Conditions in all cases: dsDNA, one strand shown

Assay [1] has as its target HOXB9 (Homo sapiens, UniProt P17482 171-250, T197M).
Assay [2] has as its target HOXA4 (Homo sapiens, UniProt Q00056 201-287, W262R).
The target in assay [3] is HOXC9 (Homo sapiens, UniProt P31274 178-260, K195R).
A further assay concerns the target T1, VENTX (Homo sapiens, UniProt O95231 78-163).
T1 sequence: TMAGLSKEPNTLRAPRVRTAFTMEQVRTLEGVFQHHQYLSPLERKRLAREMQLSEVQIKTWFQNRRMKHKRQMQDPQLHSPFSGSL

The target of assay [4] is HOXA7 (Homo sapiens, UniProt P31268 116-202).
The target in assay [5] is HOXC10 (Homo sapiens, UniProt Q9NYD6 254-340).
Assay [6] addresses HOXB6 (Homo sapiens, UniProt P17509 132-218, K202E).
In assay [7] the target is HOXB9 (Homo sapiens, UniProt P17482 171-250).
For assay [8], the target named is HOXC9 (Homo sapiens, UniProt P31274 178-260).
In assay [9] the target is HOXC9 (Homo sapiens, UniProt P31274 178-260, R193K).
For assay [10], the target named is HOXA4 (Homo sapiens, UniProt Q00056 201-287).
For assay [11], the target named is HOXC10 (Homo sapiens, UniProt Q9NYD6 254-340, K271E).
A further assay deals with VAX1 (Homo sapiens, UniProt Q5SQQ9 86-172).
The target in assay [12] is HOXB9 (Homo sapiens, UniProt P17482 171-250, R186Q).
Assay [13] deals with HOXC9 (Homo sapiens, UniProt P31274 178-260, R222W).
The next assay has as its target T2, PAX4 (Homo sapiens, UniProt O43316 9-242, R227W).
T2 sequence: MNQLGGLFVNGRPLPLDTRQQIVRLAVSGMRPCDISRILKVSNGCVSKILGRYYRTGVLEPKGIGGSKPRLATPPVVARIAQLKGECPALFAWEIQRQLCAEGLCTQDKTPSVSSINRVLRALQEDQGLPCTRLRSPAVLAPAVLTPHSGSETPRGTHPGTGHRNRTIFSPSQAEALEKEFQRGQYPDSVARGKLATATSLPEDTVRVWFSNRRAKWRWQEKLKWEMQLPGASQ

Assay [14] addresses HOXA2 (Homo sapiens, UniProt O43364 129-215, Y150S).
Assay [15] addresses HOXA7 (Homo sapiens, UniProt P31268 116-202, W177C).
The target in assay [16] is HOXA2 (Homo sapiens, UniProt O43364 129-215).
In assay [17] the target is HOXB6 (Homo sapiens, UniProt P17509 132-218).
HOXB6 (Homo sapiens, UniProt P17509 132-218), sequence (P17509 132-218): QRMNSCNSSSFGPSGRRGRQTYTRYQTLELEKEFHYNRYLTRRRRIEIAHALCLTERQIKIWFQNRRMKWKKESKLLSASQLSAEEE

HOXA2 (Homo sapiens, UniProt O43364 129-215), sequence (O43364 129-215): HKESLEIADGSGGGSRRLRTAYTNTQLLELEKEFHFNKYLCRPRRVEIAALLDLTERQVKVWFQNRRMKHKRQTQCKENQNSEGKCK
HOXA4 (Homo sapiens, UniProt Q00056 201-287, W262R), sequence (Q00056 201-287 W262R): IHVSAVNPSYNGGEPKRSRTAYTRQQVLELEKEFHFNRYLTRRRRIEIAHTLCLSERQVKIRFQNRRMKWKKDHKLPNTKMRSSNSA
HOXB9 (Homo sapiens, UniProt P17482 171-250, R186Q), sequence (P17482 171-250 R186Q): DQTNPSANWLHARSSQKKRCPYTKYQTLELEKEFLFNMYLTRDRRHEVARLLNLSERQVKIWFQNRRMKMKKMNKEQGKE
HOXC9 (Homo sapiens, UniProt P31274 178-260, R222W), sequence (P31274 178-260 R222W): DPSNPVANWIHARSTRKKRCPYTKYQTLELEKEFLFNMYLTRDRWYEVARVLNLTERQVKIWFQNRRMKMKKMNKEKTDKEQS
HOXA7 (Homo sapiens, UniProt P31268 116-202, W177C), sequence (P31268 116-202 W177C): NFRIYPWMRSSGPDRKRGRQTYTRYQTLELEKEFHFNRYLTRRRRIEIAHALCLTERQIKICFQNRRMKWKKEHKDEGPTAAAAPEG
HOXB9 (Homo sapiens, UniProt P17482 171-250, T197M), sequence (P17482 171-250 T197M): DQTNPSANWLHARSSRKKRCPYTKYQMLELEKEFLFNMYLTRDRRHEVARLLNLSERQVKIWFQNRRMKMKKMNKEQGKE
HOXC10 (Homo sapiens, UniProt Q9NYD6 254-340, K271E), sequence (Q9NYD6 254-340 K271E): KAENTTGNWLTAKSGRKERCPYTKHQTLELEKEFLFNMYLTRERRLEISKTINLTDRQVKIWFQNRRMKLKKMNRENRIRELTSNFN
HOXC10 (Homo sapiens, UniProt Q9NYD6 254-340), sequence (Q9NYD6 254-340): as the sequence (Q9NYD6 254-340 K271E) above, with E18K counted along it
VAX1, sequence (Q5SQQ9 86-172): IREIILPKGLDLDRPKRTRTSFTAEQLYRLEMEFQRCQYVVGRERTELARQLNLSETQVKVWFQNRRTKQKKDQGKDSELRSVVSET
HOXA2 (Homo sapiens, UniProt O43364 129-215, Y150S), sequence (O43364 129-215 Y150S): as the sequence (O43364 129-215) above, with Y22S counted along it
HOXA7 (Homo sapiens, UniProt P31268 116-202), sequence (P31268 116-202): as the sequence (P31268 116-202 W177C) above, with C62W counted along it
HOXB9 (Homo sapiens, UniProt P17482 171-250), sequence (P17482 171-250): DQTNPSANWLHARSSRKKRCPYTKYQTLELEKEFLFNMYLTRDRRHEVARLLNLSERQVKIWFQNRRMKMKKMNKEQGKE
HOXB6 (Homo sapiens, UniProt P17509 132-218, K202E), sequence (P17509 132-218 K202E): as the sequence (P17509 132-218) above, with K71E counted along it
HOXA4 (Homo sapiens, UniProt Q00056 201-287), sequence (Q00056 201-287): as the sequence (Q00056 201-287 W262R) above, with R62W counted along it
HOXC9 (Homo sapiens, UniProt P31274 178-260), sequence (P31274 178-260): as the sequence (P31274 178-260 R222W) above, with W45R counted along it
HOXC9 (Homo sapiens, UniProt P31274 178-260, R193K), sequence (P31274 178-260 R193K): as the sequence (P31274 178-260 R222W) above, with R16K, W45R counted along it
HOXC9 (Homo sapiens, UniProt P31274 178-260, K195R), sequence (P31274 178-260 K195R): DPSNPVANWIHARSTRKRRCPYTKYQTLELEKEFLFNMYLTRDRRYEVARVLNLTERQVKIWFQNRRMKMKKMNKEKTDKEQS

Turning to ATAATTAA, the binding signal with HOXB9 [1] is 10.3 upbm affinity estimate (log intensity, higher = more binding, comparable within an allelic series); with HOXA4 [2], 10.9 upbm affinity estimate (log intensity, higher = more binding, comparable within an allelic series); in the assay with HOXC9 [3], 12.9 upbm affinity estimate (log intensity, higher = more binding, comparable within an allelic series); with VENTX, 12.5 upbm affinity estimate (log intensity, higher = more binding, comparable within an allelic series); with HOXA7 [4] it was 12.1 upbm affinity estimate (log intensity, higher = more binding, comparable within an allelic series); with HOXC10 [5] it was 12.5 upbm affinity estimate (log intensity, higher = more binding, comparable within an allelic series). Besides, the binding signal is 10.3 upbm affinity estimate (log intensity, higher = more binding, comparable within an allelic series) with HOXB6 [6]; 12.1 upbm affinity estimate (log intensity, higher = more binding, comparable within an allelic series) in the assay with HOXB9 [7]; 12.9 upbm affinity estimate (log intensity, higher = more binding, comparable within an allelic series) in the assay with HOXC9 [8]; 12.8 upbm affinity estimate (log intensity, higher = more binding, comparable within an allelic series) with HOXC9 [9]; 14.3 upbm affinity estimate (log intensity, higher = more binding, comparable within an allelic series) with HOXA4 [10]; 12.3 upbm affinity estimate (log intensity, higher = more binding, comparable within an allelic series) with HOXC10 [11]. The binding signal with VAX1 was 13.5 upbm affinity estimate (log intensity, higher = more binding, comparable within an allelic series); in the assay with HOXB9 [12] it was 11.9 upbm affinity estimate (log intensity, higher = more binding, comparable within an allelic series); with HOXC9 [13] it was 11.2 upbm affinity estimate (log intensity, higher = more binding, comparable within an allelic series); in the assay with PAX4, 11.2 upbm affinity estimate (log intensity, higher = more binding, comparable within an allelic series); with HOXA2 [14], 11 upbm affinity estimate (log intensity, higher = more binding, comparable within an allelic series); in the assay with HOXA7 [15], 8.99 upbm affinity estimate (log intensity, higher = more binding, comparable within an allelic series). In addition, the binding signal was 13 upbm affinity estimate (log intensity, higher = more binding, comparable within an allelic series) with HOXA2 [16] and 12.4 upbm affinity estimate (log intensity, higher = more binding, comparable within an allelic series) with HOXB6 [17].

As to GATAATTA, the binding signal with HOXB9 [1] was 10.5 upbm affinity estimate (log intensity, higher = more binding, comparable within an allelic series); with HOXA4 [2], 11 upbm affinity estimate (log intensity, higher = more binding, comparable within an allelic series); with HOXC9 [3] it was 12.9 upbm affinity estimate (log intensity, higher = more binding, comparable within an allelic series); with VENTX, 12.8 upbm affinity estimate (log intensity, higher = more binding, comparable within an allelic series); with HOXA7 [4], 12.2 upbm affinity estimate (log intensity, higher = more binding, comparable within an allelic series); with HOXC10 [5], 12.2 upbm affinity estimate (log intensity, higher = more binding, comparable within an allelic series). For the same sequence, the binding signal was 10.2 upbm affinity estimate (log intensity, higher = more binding, comparable within an allelic series) with HOXB6 [6]; 11.9 upbm affinity estimate (log intensity, higher = more binding, comparable within an allelic series) in the assay with HOXB9 [7]; 12.8 upbm affinity estimate (log intensity, higher = more binding, comparable within an allelic series) in the assay with HOXC9 [8]; 12.8 upbm affinity estimate (log intensity, higher = more binding, comparable within an allelic series) with HOXC9 [9]; 14.3 upbm affinity estimate (log intensity, higher = more binding, comparable within an allelic series) with HOXA4 [10]; 12.2 upbm affinity estimate (log intensity, higher = more binding, comparable within an allelic series) with HOXC10 [11]. The binding signal with VAX1 is 13.7 upbm affinity estimate (log intensity, higher = more binding, comparable within an allelic series); with HOXB9 [12], 11.8 upbm affinity estimate (log intensity, higher = more binding, comparable within an allelic series); with HOXC9 [13] it was 11.1 upbm affinity estimate (log intensity, higher = more binding, comparable within an allelic series); with PAX4, 11.2 upbm affinity estimate (log intensity, higher = more binding, comparable within an allelic series); with HOXA2 [14], 10.9 upbm affinity estimate (log intensity, higher = more binding, comparable within an allelic series); with HOXA7 [15], 9.01 upbm affinity estimate (log intensity, higher = more binding, comparable within an allelic series). In addition, the binding signal with HOXA2 [16] is 13.2 upbm affinity estimate (log intensity, higher = more binding, comparable within an allelic series); with HOXB6 [17] it was 12.5 upbm affinity estimate (log intensity, higher = more binding, comparable within an allelic series).

With TTAATTAA, the binding signal was 10.4 upbm affinity estimate (log intensity, higher = more binding, comparable within an allelic series) with HOXB9 [1]; 11 upbm affinity estimate (log intensity, higher = more binding, comparable within an allelic series) with HOXA4 [2]; 12.9 upbm affinity estimate (log intensity, higher = more binding, comparable within an allelic series) in the assay with HOXC9 [3]; 12.8 upbm affinity estimate (log intensity, higher = more binding, comparable within an allelic series) in the assay with VENTX; 12.2 upbm affinity estimate (log intensity, higher = more binding, comparable within an allelic series) with HOXA7 [4]; 12.4 upbm affinity estimate (log intensity, higher = more binding, comparable within an allelic series) with HOXC10 [5]. The binding signal with HOXB6 [6] was 10.3 upbm affinity estimate (log intensity, higher = more binding, comparable within an allelic series); with HOXB9 [7], 12.3 upbm affinity estimate (log intensity, higher = more binding, comparable within an allelic series); with HOXC9 [8], 12.8 upbm affinity estimate (log intensity, higher = more binding, comparable within an allelic series); with HOXC9 [9] it was 12.7 upbm affinity estimate (log intensity, higher = more binding, comparable within an allelic series); with HOXA4 [10] it was 14.3 upbm affinity estimate (log intensity, higher = more binding, comparable within an allelic series); in the assay with HOXC10 [11], 12.3 upbm affinity estimate (log intensity, higher = more binding, comparable within an allelic series). The binding signal with VAX1 is 13.6 upbm affinity estimate (log intensity, higher = more binding, comparable within an allelic series); with HOXB9 [12] it was 12 upbm affinity estimate (log intensity, higher = more binding, comparable within an allelic series); with HOXC9 [13] it was 11.5 upbm affinity estimate (log intensity, higher = more binding, comparable within an allelic series); with PAX4, 11.4 upbm affinity estimate (log intensity, higher = more binding, comparable within an allelic series); with HOXA2 [14], 10.8 upbm affinity estimate (log intensity, higher = more binding, comparable within an allelic series); in the assay with HOXA7 [15] it was 8.85 upbm affinity estimate (log intensity, higher = more binding, comparable within an allelic series). The binding signal is 13.1 upbm affinity estimate (log intensity, higher = more binding, comparable within an allelic series) with HOXA2 [16] and 12.5 upbm affinity estimate (log intensity, higher = more binding, comparable within an allelic series) with HOXB6 [17].

The record behind these values is publication PMC11006913.
